# Measured values as given in paper PMC5540273 (PLoS ONE, 2017).
# System: MST4
# Details: concentration: 1 μM, replicates: in singlicate; n = 1
# 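Further: KINOMEscan kinase panel screen.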
row,SMILES,%Inh [%]
1,COC(=O)Nc1nc2ccc(Oc3ccc(CC(=O)Nc4cc(C(F)(F)F)ccc4F)cc3)cc2[nH]1 [GW680903],0
2,COc1ccc(C2=C(Nc3cccc(O)c3)C(=O)NC2=O)cc1 [SB-390766],0
3,CN(C)c1ncnc2nc[nH]c12 [SKF-31736],1
4,Cc1cc(-c2ccnc(Nc3cccc(C#N)c3)n2)cc(C)c1O [GSK1440913],9

# System: MTOR
# Details: concentration: 1 μM, replicates: in singlicate; n = 1
row,SMILES,%Inh [%]
1,N#CC1(c2cccc(C(=O)Nc3cccc(Oc4ccc5nc(NC(=O)C6CC6)sc5n4)c3)c2)CC1,3
2,O=C(Nc1n[nH]c2nc(-c3ccccc3)ccc12)C1CC1 [SB-708999],0
3,CC(C)c1nc(-c2cccc(NS(=O)(=O)c3c(F)cccc3F)c2)c(-c2ccnc(Nc3ccc(N4CCOCC4)nc3)n2)s1.Cl [GSK1723980],7
4,Cl.Cl.NCC(NC(=O)c1cc(-c2cccnc2)c(-c2ccnc3[nH]ccc23)s1)c1ccccc1 (centres unmarked) [GSK1323434],10
5,COC(=O)Nc1nc2cc(Oc3ccc(NC(=O)Nc4cccc(SC)c4)cc3)ccc2[nH]1.Cl [GW697999],28
6,O=C(Nc1n[nH]c2nc(-c3ccccc3O)ccc12)C1CC1 [SB-711880],16
7,O=C(Nc1n[nH]c2cc(-c3cccs3)ccc12)C1CC1 [SB-731284],42
8,O=C(Nc1c(F)cccc1F)c1cc(C(=O)c2ccccc2F)c[nH]1 [GSK1326180],18
9,Cc1ccc(Nc2ccnc(Nc3ccc(C)c(F)c3)n2)cc1O.Cl [GW582868],15
10,COc1cccc(-c2nc(-c3ccccc3)[nH]c2-c2ccncc2)c1 [SB-610250],13
11,CCn1cnc2c(NCc3ccccc3)ncnc21 [SKF-96418],37
12,Cl.Cl.NC(CNC(=O)c1cc(Br)c(-c2ccnc3[nH]ccc23)s1)c1ccccc1 (centres unmarked) [GSK1322949],26
13,CN(c1ccc(F)c(NC(=O)c2cccc(OC(C)(C)C#N)c2Cl)c1)c1ccc2nc(NC(=O)C3CC3)sc2n1,0
14,Fc1cc(Cl)ccc1Nc1ccnc2cc(-c3ccc(CN4CCOCC4)o3)ccc12 [GW560109],1
15,COc1cc(Nc2ccnc3cc(-c4ccncc4)ccc23)cc(OC)c1OC.Cl [GW494610],20
16,Cc1ccc(O)cc1Nc1ccnc2cc(-c3ccc(CN4CCCCC4)o3)ccc12 [GW557777],0
17,Nc1ncc(-c2ccc3nccc(-c4ccncc4)c3c2)cc1S(=O)(=O)N1CCCCC1 [GSK1693850],100
18,COc1ccc(C)c(Nc2ccnc(Nc3ccc(-c4cnc[nH]4)cc3)n2)c1.Cl [GW784041],0
19,Fc1cc(Cl)ccc1Nc1ccnc2cc(-c3ccc(CN4CCSCC4)o3)ccc12 [GW560106],6

row,SMILES,%Inh [%]
1,Cc1ccc(NC(=O)c2ccnc(N3CCCCC3)c2)cc1-c1ccc(C(=O)NCC2CC2)cc1 [GW775610],9
2,CCOc1nccc(-c2c(-c3ccc(F)cc3)ncn2C2CCNCC2)n1 [SB-249175],0
3,O=C(O)C(F)(F)F.O=c1[nH]ccc2nc(N[C@@H]3CCNC3)nc(Nc3ccc4c(c3)S(=O)(=O)CC4)c12 [GSK2181306],1
4,c1ccc(Oc2ccc(Nc3ccnc4cc(-c5ccc(CN6CCCCC6)o5)ccc34)cc2)nc1 [GW567143],2
5,Cc1ccc(C)c(NC(=O)Nc2ccc(C)c(-c3ccc(C(=O)Nc4ccncc4)cc3)c2)c1 [GSK1398473],17
6,Cn1cc(-c2cnc(N)c3c(-c4ccc5c(c4)CCN5C(=O)Cc4ccccc4)csc23)cn1 [GSK2593074],0
7,O=C(O)C(F)(F)F.O=c1[nH]ccc2nc(N[C@@H]3CCNC3)nc(Nc3cc(Cl)cc(Cl)c3)c12 [GSK2188764],9
8,Cl.O=C(Nc1ccc(Oc2ccc3[nH]c(NC(=O)c4ccco4)nc3c2)cc1)Nc1cc(C(F)(F)F)ccc1F [GW683134],5
9,Cc1cccc(Nc2nc(NCCN)ncc2C(N)=O)c1 [GSK1292139],12
10,CC(C)NCC(Cc1ccccc1)NC(=O)c1cc(Br)c(-c2ccnc3[nH]ccc23)s1.Cl.Cl (centres unmarked) [GSK1383281],6
11,Nc1cccc(-c2ccc3c(N)n[nH]c3c2)c1 [GSK2193613],13
12,COc1cc(Nc2nccc(N3CCC(NS(=O)(=O)c4ccc(NC(C)=O)cc4)CC3)n2)cc(OC)c1OC [GSK1379825],16
13,Cc1nn2c(=O)cc(N3CCO[C@H](C)C3)nc2n1Cc1cccc(Cl)c1Cl [GSK2373693],61
14,CN1CCN(Cc2ccc(NC(=O)Nc3ccc(N(C)c4ccnc(Nc5ccc(CS(C)(=O)=O)cc5)n4)cc3)cc2)CC1.Cl [GW827654],0
15,COC(=O)Nc1nc2ccc(Oc3ccc(CC(=O)Nc4cc(C(F)(F)F)ccc4F)cc3)cc2[nH]1 [GW680903],26
16,COc1ccc(C2=C(Nc3cccc(O)c3)C(=O)NC2=O)cc1 [SB-390766],31
17,CN(C)c1ncnc2nc[nH]c12 [SKF-31736],54
18,Cc1cc(-c2ccnc(Nc3cccc(C#N)c3)n2)cc(C)c1O [GSK1440913],7
